Bioassay records (PubChem)
Tg IFNy HTS – inhibitors of Toxoplasma gondii growth with IFN-gamma. Toxoplasma gondii growth in IFN-gamma-treated host cells; hits give low values. activity change, negative = inhibition, % (no concentration beside the values). 69,000 compounds, 3.8% hits; in the data active = activity change below about -70%, passing the limit was not always enough;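 note: host cells are HeLa cells infected with Toxoplasma gondii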
Starred values were filed as active, the others as inactive. Many of the other results were omitted from the sample, so hits are more common in it than they were.

SMILES | Tg IFNy HTS
CN(C)c1ccc(C(=O)NCc2cccnc2)cc1 | -4
COc1ccc(-c2nc3c(s2)CN(C(=O)Nc2cc(C)ccc2C)CC3)cc1OC | 21
COc1ccc(CC2(CO)CCN(c3ncnc4c3CCC4)CC2)cc1 | -50
C/C=C/c1ccc(C2[C@@H]3CN(C(=O)Nc4ccccc4F)C[C@H]2N3)cc1 (some centres not stated) | -33
Cn1c(CN2CCCCC2)nc2cc(NC(=O)COc3ccc4c(c3)OCO4)ccc21 | -12
CC(c1ccc(-c2ccc(S(N)(=O)=O)cc2F)cc1)N1CCOCC1 (configuration not stated) | -6
CCOc1cccc(C2c3[nH]c4ccccc4c3CCN2C(=O)c2cccc(F)c2)c1 (configuration not stated) | -123*
Cc1cccc(NC(=O)Nc2ccc(-c3ccccc3)s2)n1 | 191
CCC(c1ccc(F)cc1)n1cc(C(=O)Nc2nc(-c3ccccn3)cs2)nn1 (configuration not stated) | -97*
COc1ccc(CCN2C(=O)CSC2c2ccc(OC)c(OC)c2)cc1OC (configuration not stated) | -29
COCCCN1CCc2nc(SCc3nc(-c4ccc(OC)cc4)oc3C)[nH]c(=O)c2C1 | 34
Nc1cnc(-c2ccc(-c3ccn[nH]3)cc2)cn1 | -40
CN(C)c1ncc(-c2ccccc2F)c(C2CCCN(S(=O)(=O)c3cn(C)cn3)C2)n1 (configuration not stated) | -17
CCC1=N[C@@]2(CC[C@@H]3CN(c4ncccn4)C[C@H]32)C(=O)N1CC | -1
O=C(c1ccccc1Br)N1CCc2c([nH]c3ccccc23)C1c1ccc(F)cc1 (configuration not stated) | 47
Cc1nc(-c2ccccc2)sc1CCNC(=O)C(=O)Nc1ccc2c(c1)OCO2 | -93*
COc1ccc(CN2C(=O)N(C)C3(CCN(Cc4ccc(-c5ccccc5Cl)o4)CC3)C2=O)cc1 | -48
COc1ccc(CNC(=O)c2nc3c(s2)CCN(C(=O)CC(C)C)CC3)cc1 | 17
Cc1nc(CNC(=O)CCn2c(=O)cc(C)c3ccccc32)no1 | -1
COc1ccc(-c2nnc3n2C2(CCCC2)Cc2cc(OC)c(OC)cc2-3)cc1 | -11
O=c1cc(Nc2cccc(C(F)(F)F)c2)nc[nH]1 | -103*
Cc1nc(C(F)(F)F)ccc1-c1nnc(SCCCN2C(=O)c3ccccc3C2=O)o1 | 14
O=S(=O)(c1ccccc1)N1CC2CN(Cc3ccc(Cl)cc3)C2C1 (configuration not stated) | -106*
CC(C)c1cc(C2CCN(C(=O)C(C)n3ccnc3C(C)C)CC2)[nH]n1 (configuration not stated) | -3
O=C(Nc1ccc2c(c1)CS(=O)(=O)C2)c1cccs1 | 48
SMILES | Tg IFNy HTS
C(=C\c1cccc(N2CCNCC2)n1)/c1ccccc1 | -78*
COc1cc(C)nc(OCCNC(=O)COc2ccc(Cl)cc2C)n1 | -8
CCOc1ccccc1NC(=O)c1cnccn1 | -46
C=CC(C)(C)c1[nH]c2ccccc2c1C1C(=O)C(=O)C(c2c[nH]c3c(CC=C(C)C)cccc23)C(=O)C1=O (configuration not stated) | 13
O=C(CN1CCOCC1)N[C@@H]1CC[C@H](CCn2cc(C3CC3)nn2)O[C@H]1CO | -24
c1ccc(C(c2ccccc2)c2noc3c2CN(CCn2cncn2)CC3)cc1 | 17
c1cncc(COCC2CNCc3nccn3C2)c1 (configuration not stated) | -82*
COc1ccc(-c2cc(C(=O)NCCc3nc4cc(C)c(C)cc4[nH]3)nn2C)cc1 | -1
O=C(c1ccc(Br)o1)N1CCC2(CC1)Nc1cc(F)ccc1-n1cccc12 | -27
CNC[C@H]1Oc2ccc(NS(=O)(=O)c3ccc(OC)cc3)cc2C(=O)N([C@H](C)CO)C[C@H]1C | -54
O=C(Cn1ncc2c(N3CCN(c4ccccn4)CC3)ncnc21)Nc1ccc(Br)cc1 | -15
Cc1cccc(Nc2nc(-c3nnc(-c4cccc(C)c4)o3)nc3ccccc23)c1 | -24
CCOC(=O)CCc1nc2ccccc2[nH]1 | -27
O=C(c1ccc(F)cc1)N1CCC2(CC1)Nc1ccc(Cl)cc1-n1cccc12 | 51
COc1ccc(CNC(=O)C2CCCN(Cc3nc(-c4cccc(C)c4)oc3C)C2)cc1 (configuration not stated) | -83*
Cc1noc(-c2cc(=O)n(CC(=O)NCc3ccc(F)cc3Cl)c3ccccc23)n1 | -34
CCN(CC)CCOC(=O)c1ccc(N)cc1 | 12
C=CCn1c(SCc2ccccn2)nc2c([nH]c3ccccc32)c1=O | 30
CC(NS(=O)(=O)c1ccc(S(=O)(=O)N2CCOCC2)cc1)c1cccs1 (configuration not stated) | -6
